Reference: PubChem BioAssay AID1159580 (chemical genetic matrix, 2015)
The campaign covered roughly 5,500 compounds. About 2,000 (36%) were called active. Roughly 18% stayed inconclusive and do not appear here. No stated cut-off is given here; in the data, active means normalized growth mostly below about 0.91 (no sharp cut-off); inconclusive means no clear call, values can overlap the other calls; inactive means mostly above about 0.92. The list shows a part of the results.

Assay: chemical genetic growth profiling, strain panel (AID 1159580);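 further: tested at 20 µM; growth read once vehicle control cultures reached saturation at 30 °C; 1 = growth at the plate median or of vehicle wells; lower values mean less growth of the strain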
Details: growth OD

Measured: normalized growth

COc1ccccc1CC(=O)NC1CCN(Cc2ccccc2)CC1
inactive: S. cerevisiae deletion strains, locus YAL013W, strain DEP1, active compounds read low 1.01 | S. cerevisiae deletion strains, locus YBR229C, strain ROT2, active compounds read low 1 | S. cerevisiae deletion strains, locus YDL101C, strain DUN1, active compounds read low 1.01 | S. cerevisiae deletion strains, locus YDL134C, strain PPH21, active compounds read low 1.02 | S. cerevisiae deletion strains, locus YDR150W, strain NUM1, active compounds read low 0.993 | S. cerevisiae deletion strains, locus YEL061C, strain CIN8, active compounds read low 1.02 | S. cerevisiae deletion strains, locus YGR078C, strain PAC10, active compounds read low 1.01 | S. cerevisiae deletion strains, locus YGR229C, strain SMI1, active compounds read low 1.02 | S. cerevisiae deletion strains, locus YHR030C, strain SLT2, active compounds read low 0.943 | S. cerevisiae deletion strains, locus YHR087W, strain rtc3, active compounds read low 0.998 | S. cerevisiae deletion strains, locus YJR043C, strain POL32, active compounds read low 1.01 | S. cerevisiae deletion strains, locus YJR075W, strain HOC1, active compounds read low 1.02 | S. cerevisiae deletion strains, locus YKL190W, strain CNB1, active compounds read low 1.01 | S. cerevisiae deletion strains, locus YLR039C, strain RIC1, active compounds read low 0.947 | S. cerevisiae deletion strains, locus YLR058C, strain SHM2 (second series), active compounds read low 1.01 | S. cerevisiae deletion strains, locus YLR085C, strain ARP6, active compounds read low 1.04 | S. cerevisiae deletion strains, locus YLR262C, strain YPT6, active compounds read low 0.826 | S. cerevisiae deletion strains, locus YML094W, strain GIM5, active compounds read low 0.991 | S. cerevisiae deletion strains, locus YMR219W, strain ESC1, active compounds read low 1.01 | S. cerevisiae deletion strains, locus YMR263W, strain SAP30, active compounds read low 1.02 | S. cerevisiae deletion strains, locus YMR307W, strain GAS1, active compounds read low 1.11 | S. cerevisiae deletion strains, locus YNL153C, strain GIM3, active compounds read low 1.01 | S. cerevisiae deletion strains, locus YNL298W, strain CLA4 (second series), active compounds read low 1.04 | S. cerevisiae deletion strains, locus YNL322C, strain KRE1, active compounds read low 1 | S. cerevisiae deletion strains, locus YNR030W, strain Alg12, active compounds read low 1.02 | S. cerevisiae deletion strains, locus YOL006C, strain TOP1, active compounds read low 0.947 | S. cerevisiae deletion strains, locus YPL055C, strain LGE1, active compounds read low 1.01 | S. cerevisiae deletion strains, locus YPL241C, strain CIN2, active compounds read low 1.13 | S. cerevisiae deletion strains, locus YPR135W, strain CTF4, active compounds read low 1.07 | S. cerevisiae strains, strain wild type, active compounds read low 1.02
